Laboratory results: PubChem BioAssay (NCI)
Compounds without any hit were thinned out: in the full panel of roughly 83,000, 20% have a hit.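 96-well plates, one dose, 48 hours. Percent growth reported; active if below 10.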 Active and inactive are the calls of the source.

Tested on: HL-60(TB) leukemia
Assay: NCI-60 one-dose screen, 48 h (100 = growth as untreated, 0 = no growth, -100 = all killed)
Conditions: 10 µM unless noted

Question: `Nc1nc(N)c2cc(NCc3ccc(Cl)c(Cl)c3)ccc2n1` was tested. Which growth did it give?
Answer: -65.7% (active)

Question: For `O=C(O)c1cn(C2CC2)c2cc(N3CCN(Cc4nnc(Nc5ccccc5)o4)CC3)c(F)cc2c1=O`, which growth is on record?
Answer: 91.4% (inactive)

Question: Which growth does the source give for `CO[C@H]1C[C@@H]2CC[C@@H](C)[C@@](O)(O2)C(=O)C(=O)N2CCCC[C@H]2C(=O)O[C@H]([C@H](C)C[C@@H]2CC[C@@H](OC(=O)C(C)(CO)CO)[C@H](OC)C2)CC(=O)[C@H](C)/C=C(\C)[C@@H](O)[C@@H](OC)C(=O)[C@H](C)C[C@H](C)\C=C/C=C/C=C/1C` here?
Answer: -11.9% (active)

Question: How did the growth turn out when `CCOc1cc2ncc(C#N)c(Nc3ccc(OCc4cccc(F)c4)c(Cl)c3)c2cc1NC(=O)CCCCC1CCSS1` (configuration not stated) was run?
Answer: 108% (inactive)

Question: For `COc1ccc(-c2cc(-c3cccnc3)nc3sc4c(=O)n(-c5ccc(C)cc5)cnc4c23)cc1OC`, which growth is on record?
Answer: 107% (inactive)

Question: With `CC(C)(C)OC(=O)N1C/C(=C\c2ccccc2)C(=O)/C(=C/c2ccccc2)C1` as the compound, how does the growth read?
Answer: 99.6% (inactive)

Question: `Nc1nc(N)c2cc(Sc3cccc(C(F)(F)F)c3)ccc2n1` was tested. Which growth did it give?
Answer: 24.6% (inactive)

Question: With `Cc1cc(C)n(CC(=O)Nc2ccc(-c3nc4ccccc4s3)cc2)n1` as the compound, how does the growth read?
Answer: 103% (inactive)

Question: For `CC1(O)CCC2CC3OC3(C)CCC3OC3(C)CCC1C2(C)C` (configuration not stated), which growth is on record?
Answer: 120% (inactive)

Question: With `COc1ccc(C2CC(c3ccc4ccccc4c3)=NN2c2nc(O)c(C3=c4cc(OC)ccc4=NC3=O)s2)cc1` (configuration not stated) as the compound, how does the growth read?
Answer: 36.2% (inactive)

Question: How did the growth turn out when `Nc1ccc(F)c(Cl)c1F` was run?
Answer: 95.6% (inactive)

Question: `Oc1cccc2ccc(N/N=C/c3cc(CN4CCCCC4)c(O)c4ncccc34)nc12` was tested. Which growth did it give?
Answer: -12.1% (active)

Question: For `c1ccc(-c2nn(-c3ccccc3)[n+](-c3ccccc3-c3ccccc3)n2)cc1`, which growth is on record?
Answer: -31.4% (active)

Question: For `CCOC(=O)c1ccc2c(c1)c1c(C)c3ccncc3c(C)c1n2C`, which growth is on record?
Answer: 3.93% (active)

Question: With `CCOC(=O)COc1c(C)cc(SSc2cc(C)c(OCC(=O)OCC)c(C)c2)cc1C` as the compound, how does the growth read?
Answer: 88.5% (inactive)

Question: `Cc1c(C(=O)/C=C/Nc2c(Cl)cc(S(N)(=O)=O)cc2Cl)sc2nc3ccccc3n12` was tested. Which growth did it give?
Answer: 101% (inactive)

Question: Which growth does the source give for `CCCCc1ccc(NC(=O)C(F)(F)F)cc1` here?
Answer: 71.2% (inactive)

Question: With `COc1cccc(-c2cc(-c3cccc(NS(C)(=O)=O)c3)nc(N)c2C#N)c1O` as the compound, how does the growth read?
Answer: 2.21% (active)

Question: For `CCCCN(CCCC)CC(CN(CC)CC)OC(=O)Nc1ccccc1` (configuration not stated), which growth is on record?
Answer: 84.1% (inactive)

Question: Which growth does the source give for `COc1ccc(-c2nnc(COc3ccc(NC(=O)Nc4cccc(C(F)(F)F)c4)cc3F)o2)cc1` here?
Answer: 4.03% (active)

Question: `CCCCCCCc1n(Cc2ccc3ccccc3c2)c2ccccc2[n+]1Cc1ccc2ccccc2c1` was tested. Which growth did it give?
Answer: -63.7% (active)

Question: For `C/C=C/C=N/NC(=S)Nc1ccccc1`, which growth is on record?
Answer: 81.7% (inactive)

Question: With `COc1ccc(-c2[nH]c3ccc(OC)cc3c2C=C(C#N)C#N)cc1` as the compound, how does the growth read?
Answer: -43.1% (active)

Question: For `CC1=C(CCC(C)NCc2ccc(OCCCN3CCCCC3)cc2)C(C)(C)CCC1` (configuration not stated), which growth is on record?
Answer: -68.7% (active)

Question: For `COc1ccc(-c2nc3ccccn3c2-c2nc3ccc(Cl)cc3[nH]2)cc1`, which growth is on record?
Answer: 74.8% (inactive)

Question: `Oc1ccccc1/C=N/Nc1ccc2ccccc2n1` was tested. Which growth did it give?
Answer: -8.13% (active)

Question: With `CC1=C(O)C(=O)C(C(C#N)(C#N)C(C#N)C#N)C1` (configuration not stated) as the compound, how does the growth read?
Answer: 91.7% (inactive)

Question: For `CCCCC#Cc1c(/C=C(\CCCC)SCC)n(C)c(=O)[nH]c1=O`, which growth is on record?
Answer: 92.8% (inactive)

Question: Which growth does the source give for `CCCCC/C(C)=N\NC(N)=S` here?
Answer: 96.5% (inactive)

Question: With `C=C1C(=O)O[C@@H]2[C@@H]3O[C@@](C)(CC/C=C(\C)CCC[C@@H]2C)[C@H](O)C[C@@H]13` as the compound, how does the growth read?
Answer: 14.4% (inactive)

Question: `COc1ccc2oc3c(ccc[n+]3C)c(=O)c2c1` was tested. Which growth did it give?
Answer: 109% (inactive)

Question: How did the growth turn out when `CC1=C2[C@@H](CC1)[C@]1(C)O[C@@](C3CCNCC3)(C[C@H]1OC(=O)CO)[C@H]2OC(=O)/C=C/c1ccccc1` was run?
Answer: 97.1% (inactive)

Question: How did the growth turn out when `Fc1ccc(NCc2nnc(-c3ccc(Cl)cc3)o2)cc1` was run?
Answer: 69.5% (inactive)

Question: How did the growth turn out when `CSc1nc(-c2cccc(NC(=O)CCl)c2)c(C#N)c(=O)n1C` was run?
Answer: -22.1% (active)

Question: For `CN(C)c1ccc(/C=N/Nc2nnc3n2N=C(c2ccc(Cl)cc2)CS3)cc1`, which growth is on record?
Answer: 91.4% (inactive)

Question: For `CNC(=O)c1cc(Oc2ccc(NC(=O)c3nc(S(C)(=O)=O)n(C)c3-c3ccc(F)cc3)cc2)ccn1`, which growth is on record?
Answer: 69.8% (inactive)

Question: With `COc1cc(Cl)cc(-c2nn(-c3cccc(NC(=O)Nc4ccc(Cl)c(C(F)(F)F)c4)c3)cc2-c2ccncc2)c1` as the compound, how does the growth read?
Answer: -9.59% (active)
